Potency data for 30 molecules are collected here from PubChem BioAssay AID1671189 (National Center for Advancing Translational Sciences (NCATS), 2021).

Molecules are shown by their SMILES. In all, about 1,100 compounds went through this assay and about 70 (6%) were called active. Where a call stands in place of a potency, no number is given. Another 22% or so got no clear call; they are omitted. This is one part of a sample in which actives are shown more often than they occur. Calls come from the whole dose curve; as a rule, active = well fitted curve in the direction sought with a large enough effect; inconclusive = small, poorly fitted or top-dose-only effect, or another doubt; inactive = no such curve, though single readings can be large or run the other way.
Potency is the fitted concentration of half-maximal effect.

The test deals with Polyunsaturated fatty acid lipoxygenase ALOX12 (Homo sapiens) (UniProt P18054). Description: Confirmatory qHTS assay for inhibitors of human arachidonate 12S-lipoxygenase (ALOX12): Round 2. Conditions: purified human 12-LOX, xylenol orange absorbance; series mostly up to 125 µM. In short, it runs like this: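 Activity was measured as hydroperoxide formation via ferrous/xylenol orange, taking the 573 nm to 405 nm absorbance ratio. Reaction: 40 uM arachidonic acid, 30 min at room temperature, after 15 min compound preincubation with 150 nM enzyme, pH 7.0 Hepes buffer.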
Sequence of Polyunsaturated fatty acid lipoxygenase ALOX12 (Homo sapiens) (P18054 whole entry, looked up): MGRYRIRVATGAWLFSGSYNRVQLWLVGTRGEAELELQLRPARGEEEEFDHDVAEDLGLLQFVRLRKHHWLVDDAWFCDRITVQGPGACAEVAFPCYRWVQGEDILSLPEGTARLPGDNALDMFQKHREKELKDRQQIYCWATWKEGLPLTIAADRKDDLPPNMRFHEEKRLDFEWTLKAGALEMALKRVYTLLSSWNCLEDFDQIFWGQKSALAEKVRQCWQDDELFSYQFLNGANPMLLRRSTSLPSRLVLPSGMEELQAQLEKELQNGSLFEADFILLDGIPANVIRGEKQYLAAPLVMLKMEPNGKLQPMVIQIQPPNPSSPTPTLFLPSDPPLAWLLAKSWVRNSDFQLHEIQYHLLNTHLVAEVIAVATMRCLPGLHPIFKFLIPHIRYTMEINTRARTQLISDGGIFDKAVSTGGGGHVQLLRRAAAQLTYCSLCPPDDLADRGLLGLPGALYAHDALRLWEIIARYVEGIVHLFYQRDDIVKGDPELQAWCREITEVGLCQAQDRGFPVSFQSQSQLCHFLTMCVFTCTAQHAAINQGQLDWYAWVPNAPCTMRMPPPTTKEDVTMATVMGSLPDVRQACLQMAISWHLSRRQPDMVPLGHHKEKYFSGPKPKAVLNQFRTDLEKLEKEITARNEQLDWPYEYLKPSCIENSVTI
A general note: qHTS replaces the single test concentration by a dilution series.
On to `O=C1NCc2ccccc2CC12CCCN2Cc1ccsc1` (stereo not given), for which the Potency result was “inactive”. The value for `Cc1ccc2nc(C3CCCN(Cc4ccccc4)C3)[nH]c(=O)c2c1` (stereo not given) was “inactive”. With `CCC(=O)NC(c1ccco1)c1cc(Cl)c2cccnc2c1OC` (stereo not given), the Potency result is “inactive”. For the molecule `CN1CC(=O)N(C2CCNCC2)Cc2c(NC3CCCCC3)ncnc21`, the Potency result was “inactive”. With `Cc1cc(C(=O)N2CCC(F)CC2)c2c(C3CCCN3)noc2n1` (stereo not given), the Potency entry is “inactive”. The value for `COc1ccc(CN2Cc3[nH]cnc3C[C@H]2C(=O)NCc2ccco2)cc1` was “inactive”; that for `O=C(c1cc(C2CC2)nc2onc(C3CCCNC3)c12)N1CCCCC1` (stereo not given) was “inactive”; that for `O=C1Nc2ccccc2CN(C/C=C/c2ccccc2)C12CCNC2` (stereo not given) was “inactive”. The value for `CCC(=O)NC(c1ccco1)c1cc(Cl)c2cccnc2c1O` (stereo not given) was 2.17 µM (active); that for `COc1ccc(CNc2ncnc3c2CN(C2CCNCC2)C(=O)CN3C)cc1` was “inactive”. For `COc1cccc([S+](=O)([O-])N2CC(Oc3ccc(F)c(F)c3)C2)c1`, the Potency result is “inactive”. With `CC(=O)NCc1cc(Cl)c2cccnc2c1O`, the Potency was 1.93 µM (active). With `CNc1oc(-c2ccc(Cl)c(Cl)c2)nc1C#N`, the Potency result was “inactive”. As for `CC(=O)N1CCC(C(=O)N2CCC3(CC2)NC(=O)N(c2cccc(Cl)c2)N3)CC1`, the Potency is 12.6 µM (active).

For `NCc1ccccc1-c1ccc(O)cc1`, the Potency entry was “inactive”. For the molecule `O=C1NC(=NC2CCCC2)C2(CCN(CC3CC3)C2)N1c1cccnc1` (stereo not given), the Potency entry was “inactive”. The value for `CC(=O)N1CCN(C(=O)CSCC(=O)O)C[C@H]1C(=O)N[C@H]1CCCNC1=O` was “inactive”. To `CNC(=O)[C@@H](C1CCCCC1)N1CCC[C@H]1C(=O)N1CCC1` belongs 15.8 µM (active); to `N#Cc1ccc(CN2CCC3(CN[S+](=O)([O-])c4cnccc4O3)C2)cc1` (stereo not given), “inactive”; to `COc1ccc(CNc2ncnc3c2CN(C2CCCNCC2)C(=O)CN3C)cc1` (stereo not given), “inactive”. For `C[S+](=O)([O-])N1Cc2ccccc2CC2(CCCCN2CC2CCNCC2)C1` (stereo not given), the Potency entry is “inactive”. Regarding `COc1ccc(CNc2ncnc3c2CN(C2CCCNC2)C(=O)CN3C)cc1` (stereo not given), the Potency entry was “inactive”.

On to `O=C(OCC#CCSc1nnc(-c2cccc3ccccc23)o1)c1ccsc1`, for which the Potency result is “inactive”.

In the case of `CC(=O)NC1CC2(CCN(C(=O)Cc3c(C)noc3C)CC2)Oc2ccccc21` (stereo not given), the Potency entry is “inactive”. The value for `O=C(c1ccccc1)N1CCn2c(nn(-c3cccc(Cl)c3)c2=O)C1` was “inactive”. The value for `COc1cccc(N2C(=O)NC(=NC3CCCCC3)C23CCCN(C(=O)c2ccccc2)C3)c1` (stereo not given) was “inactive”. The value for `Cc1n[nH]c(C)c1CN1CCC2(CC1)CCN(C1CCOCC1)CC2CO` (stereo not given) was “inactive”; that for `O=C1Nc2ccccc2CN(CC2CCCCC2)C12CCNCC2` was 49.4 µM (active); that for `NCc1ccc(-c2cccc(Cl)c2)cc1` was “inactive”. With `NCC(=O)N1Cc2ccccc2CC2(CCCCN2CC2CCOCC2)C1` (stereo not given), the Potency entry was “inactive”.
